# Compound activity from PubChem.
# INS promoter inh – TRM-6 insulin promoter activity inhibition | TRM-6 cells (human fetal islet line), insulin promoter-eGFP reporter, imaging; reporter expression induced with tamoxifen | inhibition, % at 2 µM | 0.9% of 130,000 active | AID 1273;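 active means inhibition above the mean plus 3 SD, with well images judged a real hit on visual review, cut at about 60% in these data, passing the limit was not always enough; inconclusive means inhibition over the cutoff but images rejected on review; inactive means inhibition not above the cutoff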
# ROMK mod – human ROMK K+ channel modulation, primary screen; Tet-inducible ROMK, thallium flux fluorescence; actives lie on both sides; B-score at 10 µM; 2% of 130,000 active; AID 1918;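 active means signal ratio slope over the read window, or its plate-corrected B-score, at least 3 SD from the plate mean, either direction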;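 further: B-score of the F/F0 ratio slope over 7 to 12 s after thallium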
# Target sequence (P48048 whole entry, looked up): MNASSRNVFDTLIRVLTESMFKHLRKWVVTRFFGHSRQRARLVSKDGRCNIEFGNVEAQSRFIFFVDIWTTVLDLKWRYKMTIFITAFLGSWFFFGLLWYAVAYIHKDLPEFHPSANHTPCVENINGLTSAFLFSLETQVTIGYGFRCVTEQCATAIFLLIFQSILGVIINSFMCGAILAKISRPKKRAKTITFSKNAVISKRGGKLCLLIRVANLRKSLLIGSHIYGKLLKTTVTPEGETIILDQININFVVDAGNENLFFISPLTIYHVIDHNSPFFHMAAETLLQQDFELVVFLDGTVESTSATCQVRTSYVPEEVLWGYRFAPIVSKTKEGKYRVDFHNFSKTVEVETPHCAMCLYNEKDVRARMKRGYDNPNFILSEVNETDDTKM
# Insulin prom up – MIN6 insulin promoter up-regulation; MIN6 insulin promoter-GFP reporter, high-content imaging; active compounds read high; z-score at 5 µM; 0.3% of 190,000 active;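 active means z-score above 3 at 5 µM with at least 500 cells counted in the well; inconclusive means wells under 500 cells, flagged as cytotoxic or low count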
# Tb hexokinase – blocks Trypanosoma brucei hexokinase 1 activity; recombinant TbHK1, G6PDH-coupled NADH A340; inhibition, % at 10 µM; 0.11% of 220,000 active;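 active means inhibition of 50% or more in the single-dose primary screen; inactive means inhibition below 50%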
# HSV replic up – increases HSV replication in cells. HSV replication augmentation in cells, fold increase. maximum fold increase. 0.005% of 220,000 active. AID 1956; in the data active means maximum fold increase above about 1.5; inconclusive means no clear call, values can overlap the other calls; tested in PC3 cells
# ROMK hit retest – confirmation of human ROMK potassium channel modulators; shares compounds with ROMK mod; ROMK thallium flux, fluorescence ratio; active compounds read low; normalized thallium flux (F/F0 slope) at 10 µM; 54% of 3,000 active;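 active means Flux at 10 µM at least 3 SD below or above vehicle control mean in one or both replicates; inconclusive means no clear call, values can overlap the other calls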
# A number is an active result; - = inactive; ? = inconclusive; . = no result shown. Shown is part of a subset that was picked to be rich in hits.
SMILES,INS promoter inh,ROMK mod,Insulin prom up,Tb hexokinase,HSV replic up,ROMK hit retest
O=C(CSc1ncn[nH]1)NC12CC3CC(CC(C3)C1)C2,-,3,-,-,-,-
CC1CCN(CCCCOc2ccc(Br)cc2)CC1,-,-,-,-,-,?
O=C1CC(c2ccco2)CC2=C1C1c3ccccc3C(=O)N1c1ccccc1N2 (stereo not given),-,6.9,-,-,-,0.098
CC(C)c1[nH]nc2c1C(c1cccs1)C(C#N)=C(N)O2 (stereo not given),-,-5.7,-,-,-,0.058
CCOc1cccc(NC(=O)CSc2nc(C)c3c(c2C#N)CCCC3)c1,-,.,-,-,-,-
O=S(=O)(Nc1cccc(-c2cn3cccnc3n2)c1)c1ccc(-c2ccccc2)cc1,-,.,.,-,.,-
O=c1c2ccccc2c(/C=N/c2nnc(Cc3ccccc3)s2)c(O)n1-c1ccc(Cl)cn1,-,-4.3,-,-,-,0.06
COc1cc(/C=C2\SC(=S)N(NC(=O)c3cccnc3)C2=O)ccc1O,.,-4.2,.,-,?,0.058
Cc1ccc(-c2nc3cc(N)ccc3o2)cc1,-,.,-,-,.,.
O=C(COC(=O)c1ccc(Br)o1)NCCc1ccccc1,-,-,.,-,.,.
CCCCc1nc2ccccc2c(NC(=O)CNC(C)(C)C)c1CCC,.,-2.8,-,-,-,0.055
O=C(/C=C/c1ccccc1[N+](=O)[O-])NCc1ccncc1,.,-,-,-,-,.
CC(=O)Nc1scc(-c2ccccc2)[n+]1-c1ccc(C)cc1,-,-,-,-,-,.
Cn1c(=O)c2c(nc(N3CCN(c4ccccc4)CC3)n2CCCc2ccccc2)n(C)c1=O,-,.,-,-,-,.
CC(=O)N[C@H](Cc1c[nH]c2ccccc12)C(=O)O,.,.,.,.,-,.
CN(C)c1cc(O)c(C(=S)Nc2ccccc2)c(N(C)C)c1,-,-3.3,.,-,.,0.063
CC(C)CC(C(=O)OCC(=O)Nc1cccc(Cl)c1)N1C(=O)C2CC=CCC2C1=O (stereo not given),.,.,-,-,-,.
COc1ccc(C2SCCN2S(=O)(=O)c2ccc(F)cc2)cc1OC (stereo not given),-,.,-,-,-,.
C/C(=N\Nc1ccc([N+](=O)[O-])cc1)c1ccc(O)cc1,.,-4.5,-,-,-,0.053
COc1cccc2sc(Nc3nnc(-c4ccc(F)cc4)o3)nc12,.,.,.,-,-,0.17
O=S(=O)(Nc1nc2ccccc2nc1-[n+]1cccc(N=C([O-])c2ccccc2Cl)c1)c1ccccc1,.,.,-,-,?,0.053
Cc1ccc(S(=O)(=O)NCCC(=O)N2CCN(Cc3ccccc3)CC2)cc1,-,.,-,-,-,.
O=C(O)C1CCCN1S(=O)(=O)c1cccs1 (stereo not given),-,-,-,-,-,.
Oc1ccc(CCC2CCCCN2Cc2nc(C3CC3)no2)cc1 (stereo not given),.,-,-,-,-,.
O=C(Nc1ccc(Br)cc1)C1CCCN1S(=O)(=O)c1cccs1 (stereo not given),-,-3.3,-,-,-,0.061
SMILES,INS promoter inh,ROMK mod,Insulin prom up,Tb hexokinase,HSV replic up,ROMK hit retest
Cc1cc(C)n2nc(SCCC(=O)NCc3ccccc3)nc2n1,.,-,-,-,-,.
O=c1[nH]c(CN2CCN(c3ccc([N+](=O)[O-])cc3)CC2)nc2ccsc12,-,-3.5,-,-,-,0.059
CN(/C=C/C(=C\C=[N+](C)c1ccccc1)OCCCS(=O)(=O)[O-])c1ccccc1,.,-3.1,-,-,-,0.061
COc1ccc(C(=O)N[C@H](C(=O)NCc2cccs2)C(C)C)cc1,.,-,-,-,-,.
COC(=O)c1ccc(C)c(NC(=O)CN(c2ccccc2)S(=O)(=O)N(C)C)c1,-,-,-,-,-,.
Cn1c(=O)c2c(nc(NCc3ccccc3)n2CCCc2ccccc2)n(C)c1=O,-,-,-,-,-,.
Cc1ccc(C)c(NC(=S)NNC(=O)c2cc3c(s2)CCC(C)C3)c1 (stereo not given),.,.,-,-,-,.
O=[N+]([O-])c1ccc2c(c1)/C(=N\O)c1ccccc1-2,.,-2.9,-,-,-,?
C=C(c1ccc(OC)cc1)c1ccc(OC)cc1,-,1.9,-,-,.,-
CCOC(=O)N1CCc2c(sc3nc4n(c(=O)c23)N=C(c2ccc(OC)cc2)CS4)C1,.,.,-,-,-,.
Cc1nnc(SCc2c(Cl)cccc2Cl)n(N)c1=O,.,-2.9,-,-,-,0.061
O=C(Nc1ccc(N2CCN(c3ncccc3C(F)(F)F)CC2)nc1)c1cccs1,.,.,-,-,-,-
COc1ccc(Cl)cc1NC(=S)N(CCCN1CCOCC1)Cc1cn(C)c2ccccc12,-,-3.9,.,-,-,-
O=[N+]([O-])c1ccc2nc(CCCc3nc4ccc([N+](=O)[O-])cc4[nH]3)[nH]c2c1,.,-6.9,-,-,-,0.027
Cc1[nH]c2ccccc2c1C(=O)COC(=O)CCS(=O)(=O)c1ccccc1Cl,-,.,-,-,-,.
COC(=O)C1=C(C(=O)OC)[C@@H]2N(Cc3ccccc3)c3ccccc3[C@@]23C[C@@H](C(=O)OC)N(C(=O)CC(C)C)C3=N1,.,.,-,-,-,?
COc1ccc(NC(=O)c2cccc([N+](=O)[O-])c2)cc1,-,-,-,-,-,.
CN(/C=C/C(=C/C=[N+](C)c1ccccc1)OCCCS(=O)(=O)[O-])c1ccccc1,-,-3.5,-,-,?,0.056
O=C(CSc1ccc(-c2ccco2)nn1)NC1CCCC1,-,.,-,-,.,-
CCOC(=O)c1cnc(-n2nc(C)cc2C)nc1NC1CCCCC1,-,-4.7,?,-,-,0.056
CSc1nc2ccc(S(=O)(=O)NC3CCCCC3)cc2s1,-,-2.4,-,-,.,?
N#C/C(=C\c1cn(-c2ccccc2)nc1-c1cc2ccccc2o1)c1nc2ccccc2[nH]1,-,-3.5,-,-,-,0.048
CCc1cccc2c(/C=N/NC(=O)c3cccc(S(=O)(=O)Nc4ccccc4Cl)c3)c[nH]c12,-,-,-,-,-,.
CC(C)c1ccc2oc(-c3ccc(N)cc3)nc2c1,-,.,-,-,-,-
O=C(NC1CCCCCC1)c1cc(S(=O)(=O)N2CCCCC2)ccc1N1CCOCC1,-,-3.2,-,-,-,0.061
SMILES,INS promoter inh,ROMK mod,Insulin prom up,Tb hexokinase,HSV replic up,ROMK hit retest
O=C(CCCN1C(=O)c2ccccc2C1=O)NCCN1C(=O)S/C(=C\c2cccs2)C1=O,-,-,-,-,-,.
C/C(=N\Nc1ccc([N+](=O)[O-])cc1)c1cccc(N)c1,.,-,-,-,-,.
O=S1(=O)N=C(Nc2ccc(N3CCOCC3)cc2)c2ccccc21,-,.,.,-,-,.
CN(CC1CCCO1)S(=O)(=O)c1ccc(C(=O)Nc2nc(-c3ccccn3)cs2)cc1 (stereo not given),.,.,.,-,-,-
O=C(N/C(=C/c1cccs1)C(=O)N1CCOCC1)c1ccccc1,-,-,-,-,-,.
CN(Cc1ccccc1)c1ccc2nnc(-c3ccccc3)n2n1,-,-3.7,-,-,.,0.065
Cc1cc(NC(=O)c2ccc(Cn3nc(C)c(Br)c3C)o2)no1,-,-,-,-,-,.
COc1ccccc1CN1C[C@@H]2C[C@@H](C3=Cc4cc(Cl)ccc4OC3)N3CCC[C@@]23C1=O,.,-3.2,-,-,-,0.065
